# Assay results: PubChem BioAssay AID488841 (Sanford-Burnham Center for Chemical Genomics, 2010)
# Hit rate of the full screen: of about 1,400 compounds, about 380 (27%) were called active. This is one part of the list. Values without a mark were called inactive.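 How the source made its calls: active means mean inhibition above 50% across duplicate retests at 10 µM; inactive means the rest.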
# Test: inhibition of NALP1/ASC/caspase-1 reporter signal in yeast, confirmation, NALP1 inhibitor project, S. cerevisiae, luminescence, single concentration (AID 488841);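 further: plate controls were DMSO in galactose medium for no effect and cells in plain SD medium for full effect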
# Details: S. cerevisiae NALP1/ASC/Caspase-1 reporter, beta-gal luminescence; at 10 µM; active compounds read high
row,Compound,inhibition
1,O=C(NCc1cccnc1)C1CCN(S(=O)(=O)c2cccnc2)CC1,33.3%
2,Cc1cccc(/C(N)=N/OC(=O)c2cccc3ccccc23)c1,28.9%
3,Cc1cc(C)c(S(=O)(=O)Nc2cc(SCC(=O)O)c(O)c3ccccc23)cc1C,22.2%
4,O=C(/C=C/c1cccc([N+](=O)[O-])c1)c1ccco1,38.9%
5,O=C1CSC(=S)N1c1ccc(O)cc1,95.2% (active)
6,CCOc1cc(CNC2CCCC2)cc(Cl)c1OCc1ccc(F)cc1,50.7% (active)
7,N#CC(C#N)=C(Nc1ccc(F)cc1)SCc1cccc(Br)c1,50.1% (active)
8,CC(C)(C)c1ccc(/C=C/C(=O)c2ccc(NC3=NCCCS3)cc2)cc1,43.9%
9,Cc1c(C)c2cc(Cl)c(O)c(CN3CCCCC3)c2oc1=O,31.9%
10,O=c1c2c(C(F)(F)F)cc(C(F)(F)F)nc2[nH]n1-c1ccccc1,37.9%
11,Cc1ccc(NC(=O)Cn2cccc2)c(C)c1,27.8%
12,CN1CCN(C(=O)CSc2nc3c(c(=O)n(C)c(=O)n3C)n2C)CC1,29.1%
13,CNC(=O)c1nnsc1S(=O)c1ccc(Cl)cc1 (stereo not drawn),88.7% (active)
14,Cc1ccccc1N(CC(=O)N/N=C/c1ccccc1Cl)C(=O)c1ccccc1,32%
15,O=[N+]([O-])c1ccc(-c2ccn[nH]2)o1,39%
16,C=CCNCCOCCSc1ccc(Cl)cc1,45.3%
17,N#CC(C#N)=C1C=CC=CN1/C(=C\c1ccccc1Cl)C(=O)c1ccccc1,5.75%
18,Cc1ccc(C(C[N+](=O)[O-])c2c(N)n(C)c(=O)n(C)c2=O)cc1 (stereo not drawn),96.2% (active)
19,O=C(NC(Cc1c[nH]c2ccccc12)C(=O)O)/C(=C\c1ccc2c(c1)OCO2)NC(=O)c1ccccc1 (stereo not drawn),32.5%
20,CCN(c1cccc(C)c1)S(=O)(=O)c1cccc(C(=O)O)c1,26.2%
21,COc1ccc(NC(=O)N2CCC(CO)(CC3CCCCO3)CC2)c(OC)c1 (stereo not drawn),29.4%
22,CSC1=N/C(=C\c2cccnc2)C(=O)N1c1ccccc1,30.7%
23,COc1cc(/C=C(\NC(C)=O)C(=O)Nc2cccc(O)c2)ccc1OC(C)=O,28.1%
24,CN1CCN(C2=C(Cl)C(=O)N(CCc3ccccc3)C2=O)CC1,46.6%
25,Cc1ccc(NC(=O)c2cccc(S(=O)(=O)N(C)c3ccccc3)c2)cc1S(=O)(=O)N1CCOCC1,28.9%
26,O=C1C(Nc2ccccc2)=C/C(=N/S(=O)(=O)c2cccs2)c2ccccc21,49.6%
27,O=c1c(F)cn(C2CCCO2)c(=O)n1Cc1c(F)cccc1Cl (stereo not drawn),26.9%
28,NC(=O)c1ncc(C(F)(F)F)cc1Oc1ccc(C(F)(F)F)cc1,28.9%
